Experimental data taken from ChEMBL document CHEMBL1157539, “Thousands of chemical starting points for antimalarial lead identification” (Nature, 2010).

What was measured:
Format in all cases: functional
Plasmodium falciparum [1] = experiment: GSK_TCMDC: Inhibition of Plasmodium falciparum 3D7 in whole red blood cells, using parasite LDH activity as an index of growth. Test compounds present at 2uM
Plasmodium falciparum [2] = experiment: GSK_TCMDC: Inhibition of Plasmodium falciparum Dd2 in whole red blood cells, using parasite LDH activity as an index of growth. Test compounds present at 2uM
HepG2 = experiment: GSK_TCMDC: Percent inhibition of human HepG2 cell line. Test compounds present at 10uM.

Structure (SMILES)	Inhibition (Plasmodium falciparum [1]) [%]	Inhibition (Plasmodium falciparum [2]) [%]	Inhibition (HepG2) [%]
Cc1cccc(Nc2nc(N)c3ccccc3n2)c1.Cl	99	49	1
CCCc1ccc(S(=O)(=O)Nc2ccc3c(c2)CCC3)cc1	96	0	8
O=C(O)C(F)(F)F.O=C1OC2(CCN(Cc3cccc(-c4ncc[nH]4)c3)CC2)CN1CCNCc1ccccc1	94	0	0
COc1ccc(CNC2CCN(C)CC2)cc1-c1ccc(S(=O)(=O)NC2CCC2)c(C)c1.O=C(O)C(F)(F)F	100	96	24
COc1cccc(-c2cc(-c3ccc(NC(=O)c4ccccc4)cc3)c3c(N)ncnc3n2)c1	99	98	0
Cc1cc(O)c(CNC2CCCCC2)cc1C.Cl	95	95	6
Cc1nc(SCC(=O)N2CCCC2=O)c2c(C)c(C)sc2n1	96	0	45
Cl.O=c1cc(NCCCNCc2ccc(C(F)(F)F)s2)[nH]c2ccccc12	99	68	0
O=C(Nc1cccc(CN2CCCN(Cc3cccc(O)c3)CC2)c1)c1ccc(-c2ccccc2)cc1.O=C(O)C(F)(F)F	100	66	28
Cc1cccc2nc(-c3cccc(-c4ccc(NC(=O)CS(C)(=O)=O)cc4)c3)[nH]c12	85	8	3
CCOc1c(Br)cc(Br)cc1CNCCCCNc1nc2ccccc2[nH]1	100	37	25
Cl.N=C(N)Nc1ccc(CCc2ccc(NC(=N)N)cc2)cc1	96	95	57
Cc1cc2nc(-c3ccc(C(=O)NCc4cccc(F)c4)cc3)[nH]c2cc1C	91	6	0
CCC(=O)N1CCc2cc(Br)cc(S(=O)(=O)N3CC(C)CC(C)C3)c21 (stereo unspecified)	85	84	5
CC(C)c1ccc(NC(=O)c2ccc(CN3CCCN(CC4CCCCC4)CC3)cc2)cc1.O=C(O)C(F)(F)F	90	34	50
Nc1nc(N)c2c(Cc3ccc(Br)cc3)cccc2n1	99	20	28
Cl.Nc1cccc(C=CC(=O)N=c2cc[nH]c3ccccc23)c1	98	60	7
CC(C)(C)C1=CC(=NNC(=O)c2ccncc2)C=C(C(C)(C)C)C1=O	99	99	47
O=C(COc1ccccc1)NC1CCN(c2ccnc3cc(Cl)ccc23)C1.O=C(O)C(F)(F)F (stereo unspecified)	100	35	22

Structure (SMILES)	Inhibition (Plasmodium falciparum [1]) [%]	Inhibition (Plasmodium falciparum [2]) [%]	Inhibition (HepG2) [%]
O=C(Cn1c(CCc2cccc(F)c2F)nc(=O)c2ccccc21)N(CCCN1CCCCC1)Cc1ccc(-c2ccc(C(F)(F)F)cc2)cc1.O=C(O)C(O)C(O)C(=O)O	100	94	100
COc1cc2nc(N3CCC(CNC(=O)c4cc(Br)c(Br)s4)CC3)nc(N)c2cc1OC.O=C(O)C(F)(F)F	100	97	22
CN(C)C(=O)n1cnc(S(=O)(=O)N(C)c2ccc(Cl)cc2)n1.Cl	88	80	7
CCN(CCCN1CCCCC1)c1cc(C)nc(Nc2ccc(Oc3ccccc3)cc2)n1.O=C(O)C(F)(F)F	100	99	50
COc1ccc(COc2c(OC)cc(Cc3cnc(N)nc3N)cc2OC)cc1	90	23	5
O=C(Nc1ccc(Cn2ncc(N3CCCNCC3)c(Cl)c2=O)cc1)Nc1ccc(-c2ccccc2)cc1.O=C(O)C(F)(F)F	93	51	10
CCN1CCC(N(Cc2ccc(-c3ccc(Cl)cc3)cc2)C(=O)Cn2c(CCc3cccc(F)c3F)cc(=O)c3ccccc32)CC1.O=C(O)C(O)C(O)C(=O)O	99	95	100
Cc1ccccc1C1CCN(C2CCC(NC(=O)c3ccc4c(c3)-c3nocc3C(C)O4)CC2)CC1 (stereo unspecified)	88	37	68
Cc1cccc(Cl)c1Nc1nnc(-c2cccc(C(=O)NC[C@@H]3CC[C@H]4C[C@@H]3C4(C)C)c2)o1	85	69	2
Cc1cccc(NC(=O)Nc2ccc(I)c(OCCN(C)C)c2)c1C	96	17	13
COc1cccc(CN2CCCN(Cc3cccc(NC(=O)c4ccc(-c5ccccc5)cc4)c3)CC2)c1.O=C(O)C(F)(F)F	86	8	35
CCNc1cc(C(=O)N[C@@H](Cc2ccccc2)[C@H](O)CNC(CC)c2cccc(Cl)c2)cc(N2CCCC2=O)c1.Cl (stereo partly specified)	97	99	12
Cc1cc(N[C@@H](CC(C)C)C(=O)Nc2ccccc2)nc(Nc2ccccc2)n1.O=C(O)C(F)(F)F	99	93	0
O=C(CSc1ccccn1)Nc1c(F)cccc1F	88	0	0
CCOc1cc(C(=O)N[C@@H](Cc2ccccc2)[C@H](O)CNCc2cccc(OC)c2)cc(N2CCCCS2(=O)=O)c1.Cl	97	94	3
Cc1sc2nc(CSc3ccccc3)nc(N3CCN(CC(=O)NC4CC4)CC3)c2c1C	96	95	2
COc1cc(C(=O)Nc2cccc(-c3nc4ccccc4[nH]3)c2)ccc1OC(C)=O	83	37	16
C[C@@H](N)C#Cc1cc2c(Nc3ccc(OCc4cccc(F)c4)c(Cl)c3)ncnc2s1.O=CO	89	23	17
Cl.O=C(NCCCCN1CCC(O)(c2ccc3c(c2)OCO3)CC1)c1ccc(NC(=O)c2ccc(Cl)cc2)cc1	86	6	15

Structure (SMILES)	Inhibition (Plasmodium falciparum [1]) [%]	Inhibition (Plasmodium falciparum [2]) [%]	Inhibition (HepG2) [%]
Cl.O=C(NCCCCN1CCC(c2ccc3c(c2OCCO)CCCC3)CC1)c1ccc2oc(-c3ccc(C(F)(F)F)cc3)cc2c1	93	56	54
Nc1ccc(-c2ccc(NC(=O)Nc3ccccc3)cc2)cn1	91	93	0
Cc1noc(C)c1-c1cccc(CNCc2ccc(-c3ccc(-c4nc5cc(F)ccc5[nH]4)cc3)cc2)c1.O=C(O)C(F)(F)F	100	92	23
CCNc1cc(C(=O)N[C@@H](Cc2cccc(Cl)c2)[C@H](O)CNC(C)CCCC(C)C)cc(N2CCCCS2(=O)=O)c1.Cl (stereo partly specified)	98	78	7
Clc1ccc(Cn2nc(Br)nc2Br)c(Cl)c1	96	96	4
O=C(NC(CCCN1CCC(c2ccccc2)CC1)c1ccc(Cl)c(Cl)c1)c1cc(C(F)(F)F)cc(C(F)(F)F)c1 (stereo unspecified)	92	87	33
COc1cc(NC(=O)c2cc([N+](=O)[O-])ccc2NC(=O)CNC2CCCCC2C)cc(OC)c1 (stereo unspecified)	87	78	0
Cc1ccc2[nH]c3c(NCCN(C)C)ncnc3c2c1	99	5	9
CCN(CC)CCCn1c(N)c(-c2nc3ccccc3[nH]2)c2nc(C#N)c(C#N)nc21	100	99	8
CC1(C)N=C(N)N=C(N)N1c1ccc([N+](=O)[O-])cc1.Cl	93	1	3
Cc1nc(Nc2ccc(F)cc2)nc(N2CCc3cc(O)ccc3C2C)c1C.Cl (stereo unspecified)	99	97	0
O=C(NCCCCN1CCN(c2cccc3c2CCCC3)CC1)c1ccc(NC(=O)c2ccc(Cl)cc2)cc1	100	85	35
CC1(C)N=C(NC(=O)Nc2ccc([N+](=O)[O-])cc2)N=C(N)N1OCc1cccc2ccccc12	97	21	35
COc1ccc(-c2nc3c4ccccc4c4ccc(I)cc4c3[nH]2)cc1	96	16	4
O=C(NCC1CC1)C1CCN(C(c2ccccc2)c2cc(F)cc(F)c2)CC1 (stereo unspecified)	99	95	0
Oc1ccc2[nH]cc(C3CCN(CCCCCCCCCN4CCC(c5c[nH]c6ccc(O)cc56)CC4)CC3)c2c1	100	2	22
Cc1nc2ccc(-c3nc4cc(N)ccc4[nH]3)cc2[nH]1	94	80	6
Cc1cc(C(=O)Nc2ccc3c(c2)CCN3C2CCN(Cc3csc4ccccc34)C2)no1 (stereo unspecified)	96	96	1
O=C(Nc1ccccc1O)C1CCN(c2ncnc3cc(-c4ccc(F)cc4)sc23)CC1	97	94	10
